CtBP-E1A inh – CtBP/E1A binding inhibition; 340,000 tested, 0.49% active; AlphaScreen GST-E1A/His-CtBP binding, 1536-well; active compounds read low; AID 651724; activity change, % (no concentration beside the values)
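Steps: dispense buffer (Tris pH 8.0, NaCl 300 mM, TCEP 1 mM, BSA, Tween 20); add 5X protein mix (GST-E1A, His-CtBP, 125 nM each); pin 23 nL compound; 2 h at 37 °C, dark; add 5X beads (50 ug/mL); 1 h; read.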
GRP78 ERSR act – inducers of ER stress response in human glioma cells | U87-MG GRP78 promoter luciferase reporter, 16 h | Potency, µM, actives largely listed as activators | 420,000 tested, 0.02% active | AID 602332; active means well fitted curve in the direction sought with a large enough effect; inconclusive means small, poorly fitted or top-dose-only effect, or another doubt; inactive means no such curve, though single readings can be large; an effect the other way counts as inactive or inconclusive; further: series mostly up to about 76 µM; nearly all actives have a fitted effect of over 35% in size
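ERSR induction read as luciferase luminescence (Bright-Glo, 10 min at room temperature) in stably transfected human U87-MG glioma cells exposed to compounds for 16 h, using GRP78 as sensor.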
Eya2 inh – inhibitors of human Eya2 phosphatase activity; O00167; recombinant Eya2, OMFP fluorescence dephosphorylation (OMFP is methylfluorescein phosphate); Potency, µM (titrated, usually from 76.9 µM), hits mostly inhibitors; 330,000 tested, 0.006% active; AID 488837; active means well fitted curve in the direction sought with a large enough effect; inconclusive means small, poorly fitted or top-dose-only effect, or another doubt; inactive means no such curve, though single readings can be large; an effect the other way counts as inactive or inconclusive
Target sequence (O00167 whole entry, looked up): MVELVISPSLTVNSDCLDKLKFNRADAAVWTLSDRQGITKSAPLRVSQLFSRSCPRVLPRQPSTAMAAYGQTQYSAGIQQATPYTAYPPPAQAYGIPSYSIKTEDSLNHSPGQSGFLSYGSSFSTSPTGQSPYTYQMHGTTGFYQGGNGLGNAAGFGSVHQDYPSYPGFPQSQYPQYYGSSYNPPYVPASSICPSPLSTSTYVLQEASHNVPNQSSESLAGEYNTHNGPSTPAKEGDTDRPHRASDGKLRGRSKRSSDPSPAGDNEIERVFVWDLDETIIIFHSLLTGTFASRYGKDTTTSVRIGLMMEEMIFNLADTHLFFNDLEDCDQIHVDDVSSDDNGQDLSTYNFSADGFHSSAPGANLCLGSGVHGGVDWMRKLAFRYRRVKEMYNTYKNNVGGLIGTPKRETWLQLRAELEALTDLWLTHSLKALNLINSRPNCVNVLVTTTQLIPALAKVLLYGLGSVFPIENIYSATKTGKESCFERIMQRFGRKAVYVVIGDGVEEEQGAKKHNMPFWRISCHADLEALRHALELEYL
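Eya2 protein (added as 0.2 uM solution) was preincubated with compound for 10 min at ambient temperature in 50 mM HEPES pH 7.5, 50 mM NaCl, 5 uM MgCl2, 0.05% BSA, 1 mM DTT. OMFP (added at 50 uM) then reacted 10 min; fluorescence read at 485/525 nm.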
Six1-Eya2 inh – inhibitors of human Six1/Eya2 interaction | AlphaScreen GST-Six1/His-Eya2 binding, biochemical; active compounds read low | 360,000 tested, 0.56% active | activity change, % (no concentration beside the values) | AID 651725
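Homogeneous AlphaScreen proximity assay pairing GST-Six1 with His-tagged Eya2 (added as 5X mix: 250 nM and 500 nM) in 50 mM Tris pH 8.0, 300 mM NaCl, 1 mM TCEP. Glutathione donor and nickel acceptor beads; 1 h, 37 °C, dark.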
A number is an active result; n = inactive; u = inconclusive; x = no result shown. A selection: hits, their analogues and other compounds. The true share with any hit is near 0.58%. Unless noted, no stated cut-off is given here; in the data, active means activity change below about -65%; inconclusive means mostly about -30% to -63%; inactive means weaker than that.

SMILES	CtBP-E1A inh	GRP78 ERSR act	Eya2 inh	Six1-Eya2 inh
O=c1[nH]c2ccc(Cl)cc2c(-c2ccccc2)c1N1CCOCC1	n	n	n	n
O=C(NCc1ccccn1)c1cnn(-c2nccc(-c3cccs3)n2)c1C1CC1	x	n	x	x
Cc1ncc2c(c1CNS(=O)(=O)N(C)C)CCN(C(=O)c1ccc(F)cc1Cl)C2	x	n	x	x
CCc1nnc(NC(=O)c2ccc(Cl)nc2)s1	n	n	n	n
Cc1cc(N/N=C/c2ccc(F)cc2)nc(-n2nc(C)cc2C)n1	n	n	n	n
Fc1ccc(N2CCN(Cc3ccc4c(c3)CN(Cc3cccn3-c3cccnc3)CCO4)CC2)cc1	x	n	x	x
COC(=O)c1ccc(-c2cccc3c2OC(CNC(=O)/C=C/c2ccc(OC)c(OC)c2)C3)nc1 (centres undefined)	x	n	x	x
Cc1ccc2nc(SCC(=O)N3CCOc4ccc(CN5C[C@@H](C)O[C@@H](C)C5)cc4C3)[nH]c2c1	x	n	x	x
CCn1nc(C)cc1C(=O)NCC1Cc2cc(C)cc(-c3ccccc3C(=O)OC)c2O1 (centres undefined)	x	n	x	x
Oc1ccc(/C=N/Nc2nccnc2Cl)c(O)c1	-96	n	n	-92
Cc1ccccc1CN1CCc2nnc(C(C)NC(=O)C3CCN(C)CC3)n2CC1 (centres undefined)	x	n	x	x
O=C(O)CCS(=O)(=O)c1cccc2cccnc12	n	n	n	n
COc1ccc(-c2nc3ccccc3[nH]2)cc1	n	n	n	n
CN(C)c1ccc(N=C/C=C2\N(C)c3ccccc3C2(C)C)cc1	u	n	n	-66
COc1cccc(CNC(=O)c2c(OC)cc(=O)n3c2CCN(C(=O)C2CC24CCCCC4)CC3)c1 (centres undefined)	x	n	x	x
COc1cccc(/C=C/C(=O)OCC(=O)Nc2cccc(S(=O)(=O)NC3=NCCCCC3)c2)c1	-76	n	n	n
COc1cccc(-c2coc3cc4oc(=O)c(CCC(=O)O)c(C)c4cc23)c1	-67	n	n	-77
Cc1nn(C)cc1CN1CCOc2ccc(C(C)(O)COc3ccccc3)cc2C1 (centres undefined)	x	n	x	x
Cc1ncc(CO)c(/C=N/NC(=O)c2cc3c(s2)CCCC3)c1O	x	n	n	-88
O=C(CSc1ccc(-c2ccccn2)nn1)NCc1ccc(Cl)cc1	-70	n	n	u
COCC(=O)Nc1cc(C(=O)N2CCc3c(Cl)cccc3C2)c2c(c1)nc(-c1ccncc1)n2C	x	n	x	x
C(=N\Nc1nn2cnnc2c2ccccc12)/c1ccco1	n	n	n	-72
COc1cc(OC)c2c(c1C(CCN1CCOCC1)c1ccc(N(C)C)cc1)OC(=O)CC2c1ccc(N(C)C)cc1 (centres undefined)	u	n	n	-80
O=C(N[C@@H]1CC[C@H](CCn2cc(-c3ccccn3)nn2)O[C@@H]1CO)c1ccncc1	n	x	x	-76
O=C(Nc1ccc(N2CCN(C(=O)c3ccccc3F)CC2)cc1)c1ncn[nH]1	u	n	n	-72
SMILES	CtBP-E1A inh	GRP78 ERSR act	Eya2 inh	Six1-Eya2 inh
CCN1CCN(C(=O)c2sc3ncnc(NCC4CCCO4)c3c2C)CC1 (centres undefined)	x	n	x	x
COc1ccc(/C=N/Nc2cc(C)nc(-n3nc(C)cc3C)n2)c(OC)c1	-73	n	n	-76
COc1cccc(CNC(=O)CSc2ccc(-c3ccccn3)nn2)c1	-74	n	n	-65
Clc1ss/c(=N\c2ccccn2)c1Cl	-86	n	n	-92
Cc1nc(N/N=C/c2cccc(F)c2)cc(N2CCOCC2)n1	n	n	n	n
COc1cc(OC)c(-c2c3cc(O)c(=O)cc-3oc3cc(O)c(O)cc23)cc1OC	n	n	u	u
CC(=NNC(=S)N1CC2CCC(CC2)C1)c1cnccn1	-94	n	x	-92
COc1cc(=O)n2c(c1C(=O)NC(C)c1ccco1)CCN(C(=O)c1ccnc(Cl)c1)CC2 (centres undefined)	x	n	x	x
O=C1c2cccc3cccc(c23)C(=O)N1OS(=O)(=O)c1ccccc1	n	n	n	-71
COc1cccc(C2(CC(=O)N3CCN(c4nonc4C)CC3)CC(=O)N(C3CCCC3)C2=O)c1 (centres undefined)	x	n	x	x
Nc1nc2ncc(C(=O)c3cc(Cl)cc(Cl)c3O)cc2s1	-72	n	n	u
CC(=NNC(=S)N1CC2CCC(CC2)C1)c1ccccn1	n	n	x	n
CC(C)(C)n1ncc2c(=O)n(Cc3ccc(F)cc3Cl)cnc21	x	n	x	x
COc1ccc(-c2nc(-c3ccccn3)no2)cc1	n	n	u	n
CCSc1nnc(NC(=O)c2ccccn2)s1	-91	n	n	-94
CCOC(=O)c1[nH]c2cc(OC)c(OC)cc2c1NC(=O)C(C)N1CCN(Cc2ccccc2)CC1 (centres undefined)	-65	n	n	u
O=C(O)c1cccc2c1C(=O)c1ccccc1C2=O	n	n	n	n
Clc1ccccc1N=Nc1ccccn1	n	n	x	u
COc1ccc(-n2c(CNC(=O)c3ccccc3C(F)(F)F)nnc2SC)cc1	x	n	x	x
CO[C@H]1[C@H](NC(=O)c2ccco2)c2ccccc2C12CCN(Cc1cc(Cl)ccc1O)CC2	x	n	x	x
CC(C)NC(=O)[C@@H]1C[C@@H](Sc2nc3ccccc3[nH]2)CN1C1Cc2ccccc2C1	x	n	x	x
COc1cc(/C=N/Nc2nn3cnnc3c3ccccc23)ccc1O	-89	n	n	-89
CN(C)c1ccc(N=Nc2ccccc2C(=O)OCC(=O)NCC2CCCCC2)cc1	-68	n	n	-74
CCn1c2ccc(C)cc2c2nc3cc(C(=O)O)ccc3nc21	-66	n	n	-69
CCC(=O)N[C@@H]1c2ccccc2C2(CCN(Cc3cnc(N(C)C)s3)CC2)[C@H]1OC	x	n	x	x
SMILES	CtBP-E1A inh	GRP78 ERSR act	Eya2 inh	Six1-Eya2 inh
O=C(CSc1ccc(-c2ccco2)nn1)NCc1ccc(Cl)cc1	n	n	n	n
O=C(Cc1ccc(OCCC2CCCCC2)cc1)NO	x	n	x	x
NC1(C(=O)O)CSSC1	n	u	x	-88
NCCCCC(NC(=O)C1CCCN1C(=O)C1CSSCC(N)C(=O)NC(Cc2ccccc2)C(=O)NC(Cc2ccccc2)C(=O)NC(CCC(N)=O)C(=O)NC(CC(N)=O)C(=O)N1)C(=O)NCC(N)=O (centres undefined)	x	n	x	x
O=c1cc2c(=O)oc3cc(O)c(O)oc3c2c(O)c1O	n	n	n	-78
NC(=O)c1cc(N2C(=O)C=CC2=O)ccc1Cl	n	n	n	n
NC(COCc1ccccc1)c1csc(Nc2ccc(C(F)(F)F)cn2)n1 (centres undefined)	n	n	x	n
Cc1csc2nc3cc(C(N)=O)ccc3c(=O)n12	u	n	n	u
COc1ccc(C(=O)NC(=S)Nc2ccc(N3CCCC3)cc2)cc1	n	n	n	n
Oc1ccccc1/C=N/Nc1nccnc1Cl	-94	n	n	-92

Bioassay records deposited in PubChem BioAssay by National Center for Advancing Translational Sciences (NCATS).
